# Screening data (PubChem BioAssay)
# Hits are enriched below; roughly 2.3% of the tested compounds scored in any of these assays.
# Nrf2 block – inhibitors of Nrf2 signaling; A549 ARE-Fluc reporter, luciferase luminescence, 18-24 h; Potency, µM (top dose mostly 46 µM), without a hit: at the top dose activity change, negative = inhibition, hits mostly inhibitors; 2.1% of 360,000 active; also: potency is read from the fitted curve at half-maximal effect; % is scaled to controls: 0 for no effect and ±100 for the full control effect; nearly all actives have a fitted effect of over 60% in size
#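 Reporter: ARE-Fluc in A549. Exposure: 18-24 h, 37 °C, 5% CO2, 5% FBS OPTI-MEM. Readouts: fluorescent cytotoxicity (CellTiter-Fluor), then luminescent Nrf2 signal after BugLite.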
# Nrf2 activator – Nrf2 pathway activation. AREc32 ARE-luciferase reporter (MCF7-derived line), luminescence, 24 h. Potency, µM (top dose mostly 46.1 µM), without a hit: at the highest dose activation, usual class: activators. 0.31% of 410,000 active. AID 624171; also: potency is read from the fitted curve at half-maximal effect; % of control where 0% means no effect; nearly all actives have a fitted effect of over 65% in size
#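 Nrf2 activation is followed as ARE-luciferase induction in the AREc32 line after one day of compound treatment; luminescence is read with Steady-Glo.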
# IL2 activator – IL-2 activation; IL-2 activation reporter assay, cell-based qHTS; stimulated with anti-CD3/CD4/CD28 beads; in transgenic mouse T cells; activation, % (series mostly up to about 46 µM); 0.065% of 360,000 active; in the data active = activation above about 50%; inconclusive = mostly about 30% to 49%; also: 0% is about no effect
#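 Unstimulated transgenic mouse T cells preincubated 60 min with compound, then stimulated with anti-CD3/anti-CD4-coated beads plus anti-CD28 for 18 h at 37 degrees C. IL-2 response read as EGFP and DsRed fluorescence by plate cytometry.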
# A549 viability – kills or reduces viability of A549 cells in Nrf2 counter-screen; A549 ARE-Fluc cells, CellTiter-Fluor viability, 18-24 h; Potency, µM (top dose mostly 46 µM), inactives show at the top dose activity change, negative = cytotoxicity, most hits filed as inhibitors; 0.16% of 390,000 active; AID 504648; also: potency is read from the fitted curve at half-maximal effect; % is scaled to controls: 0 for no effect and ±100 for the full control effect
#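 A549 ARE_Fluc cells in 5% FBS OPTI-MEM were exposed to compounds in concentration-response for 18-24 h at 37 deg C. Viability was read by CellTiter-Fluor fluorescence (Ex 405/Em 525) after 30 min, before the luciferase read.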
# The depositor's hits bear a star; ? = inconclusive; · = not tested or not shown. Unless noted, calls follow the shape of the dose curve; as a rule, active = well fitted curve in the direction sought with a large enough effect; inconclusive = small, poorly fitted or top-dose-only effect, or another doubt; inactive = no such curve, though single readings can be large; an effect the other way counts as inactive or inconclusive.
SMILES,Nrf2 block,Nrf2 activator,IL2 activator,A549 viability
N#CN1CCC(NC(=O)c2cccc(C(F)(F)F)c2)CC1,1%,·,·,-2%
Cc1ccccc1CNC(=O)c1ccc2nc(SCc3ccc(F)cc3)n(C)c2c1,?,1%,·,-1%
CC(C)CCNC(=O)C(c1ccco1)N(CCCO)C(=O)Cn1nnc(-c2ccc(F)cc2)n1 (configuration not stated),4%,0%,-5,-18%
COc1cccc(NC(=O)CN(C)C(=O)c2cccc(S(=O)(=O)N3CCN(c4ccccc4)CC3)c2)c1,?,0%,-3,-1%
COc1ccc2nc(NC(=O)c3ccccc3C(=O)O)sc2c1,-15%,4%,-3,0%
COc1ccc(CCNC(=O)Cn2cc(S(=O)(=O)Cc3ccccc3Cl)c3ccccc32)cc1OC,-29%,6%,·,-3%
Cc1ccc(C2N=C(Nc3nc4ccccc4o3)NC3=C2C(=O)CC(C)(C)C3)cc1 (configuration not stated),22%,·,·,-2%
CNc1ccc(Br)cc(C(=O)/C=C/c2cccc(OC)c2OC)c1=O,2%,0%,0,-7%
CCN(CC)S(=O)(=O)c1nnc(NC(=O)COc2ccc(Cl)cc2)s1,4.1µM*,0%,·,0%
c1ccc2sc(Sc3ncnc4sccc34)nc2c1,?,8.9µM*,-2,0%
N#Cc1c(N)nc(SCc2ccncc2)c(C#N)c1-c1cccs1,23µM*,6%,-3,-17%
CCOc1ccccc1N(CC(=O)NC1CCCC1)S(=O)(=O)c1ccc(C)cc1,15µM*,3%,2,-25%
CCCN1/C(=C2/SC(=S)N(CC)C2=O)C=Cc2ccccc21,?,1%,0,18µM*
Cc1ccc2c(c1)c1c(c(=O)n(-c3ccccc3C)c(=O)n1Cc1cccc(F)c1)n2C,?,-1%,·,7%
CC1=C(C(=O)OC2CCCC2)C(c2c(Cl)cccc2Cl)CC(=O)N1 (configuration not stated),?,-1%,·,-2%
COc1cc(-c2ccc3ncnc(NCC4CCCO4)c3c2)cc(OC)c1OC (configuration not stated),?,·,·,-1%
Cc1cccc(Cn2cc3c(=O)n(CC(=O)Nc4cccc(C)c4C)nc-3c3cc(F)ccc32)c1,16%,-1%,·,1%
Cc1ccc(S(=O)(=O)CCSc2nc(C)cc(C)c2C#N)cc1,21µM*,4%,-2,-21%
CC(OC(=O)c1ccc(S(C)(=O)=O)c([N+](=O)[O-])c1)C(=O)NC1C2CC3CC(C2)CC1C3 (configuration not stated),·,-3%,-1,·
COc1ccc(S(=O)(=O)N2CCN(CCCOc3ccc(F)cc3)CC2)cc1OC,23µM*,0%,0,0%
Cc1cccnc1Nc1nc(-c2ccccc2)cs1,?,3.2µM*,-1,4%
O=C(Nc1ccccc1-c1nc2ccccc2[nH]1)c1ccc(N2C(=O)CCC2=O)cc1,-18%,-1%,111*,-11%
CC[n+]1c(/C=C(\C)SC)sc2ccccc21,21µM*,2%,-2,-18%
CCCCC1C(=O)N(c2ccccc2)N(c2ccc(O)cc2)C1=O (configuration not stated),26µM*,?,0,?
CCOc1ccc(N(CC(=O)N2CCC(Cc3ccccc3)CC2)S(C)(=O)=O)cc1,26µM*,0%,0,-7%
SMILES,Nrf2 block,Nrf2 activator,IL2 activator,A549 viability
O=C(N/N=C/C(Br)=C/c1ccccc1)c1cccs1,?,10µM*,0,?
COc1cccc(C=C2SC(=S)NC2=O)c1,1%,3%,-6,?
CCCc1nc2oc3ccccc3c(=O)c2c(=O)n1-c1ccc(C)cc1,?,11µM*,1,0%
C[C@@H]1C[C@H]2[C@@H]3C[C@H](F)C4=CC(=O)C=C[C@]4(C)[C@@]3(Cl)[C@@H](O)C[C@]2(C)[C@H]1C(=O)COC(=O)C(C)(C)C,0.0065µM*,-1%,-1,-5%
COc1ccc(F)cc1S(=O)(=O)NCC(c1ccco1)S(=O)(=O)c1cccs1 (configuration not stated),·,14%,·,-6%
Cc1ccc(-n2nc(C)c3c2C(Br)C(C)(C)CC3=O)nc1 (configuration not stated),7.3µM*,12%,0,-14%
COc1cccc(NC(=O)Cn2cnc3c(nc4n3CCCCC4)c2=O)c1,-17%,0%,·,1%
Cc1ccc(NC(=O)C2CCN(S(=O)(=O)c3cc([N+](=O)[O-])ccc3Cl)CC2)nc1,21µM*,?,0,-17%
O=C(c1ccccc1O)N(Cc1ccccc1)Cc1ccccc1,3%,·,·,4%
O=C(Nc1ccc(Cl)cc1)N1CCN(C(=O)C2CCCO2)CC1 (configuration not stated),-13%,-1%,2,-1%
COc1ccc(-c2csc(NC(=O)c3ccccc3S(C)(=O)=O)n2)cc1,16µM*,2%,0,-11%
